# Unmarked numbers belong to inactive results.
# Key:
# Assay in all cases: log2 ratio of Biotin-Ahx-Ub-VS probe labelling (fragment/DMSO); higher = less target engagement (more negative = stronger competition), active = hit call of the paper (q ≤ 0.05, log2 ratio ≤ -1)
# Settings in all cases: compound concentration: 200 uM; treatment time: 3 h
# OTUD6B = biological target: T1, OTUD6B (UniProt Q8N6M0)
# T1 sequence (whole entry): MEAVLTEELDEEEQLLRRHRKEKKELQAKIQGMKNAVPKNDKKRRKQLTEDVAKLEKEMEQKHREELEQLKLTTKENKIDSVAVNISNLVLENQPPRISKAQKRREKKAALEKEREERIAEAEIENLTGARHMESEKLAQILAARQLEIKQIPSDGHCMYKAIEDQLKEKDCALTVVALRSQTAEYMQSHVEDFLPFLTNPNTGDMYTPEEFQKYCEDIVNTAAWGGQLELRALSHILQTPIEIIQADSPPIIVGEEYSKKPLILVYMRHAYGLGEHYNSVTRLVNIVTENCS
# Method in brief: (§1)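 HEK293T lysate (495 µg per sample, in Tris/CHAPS/IGEPAL buffer with protease inhibitors) was exposed in triplicate for 3 h to fragment at 200 µM or to vehicle, then to Biotin-Ahx-Ub-VS at 0.5 µM final for 1 h. Labelled DUBs were enriched on NeutrAvidin, digested with LysC and trypsin, and analysed by diaPASEF LC-MS/MS. Spectronaut label-free quantities were normalised to the global median, and values are average log2 ratios of fragment over vehicle from an unpaired t-test. Only proteins with ≥2 unique peptides were used.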
# OTUD7B = biological target: T2, OTUD7B (UniProt Q6GQQ9)
# T2 sequence (whole entry): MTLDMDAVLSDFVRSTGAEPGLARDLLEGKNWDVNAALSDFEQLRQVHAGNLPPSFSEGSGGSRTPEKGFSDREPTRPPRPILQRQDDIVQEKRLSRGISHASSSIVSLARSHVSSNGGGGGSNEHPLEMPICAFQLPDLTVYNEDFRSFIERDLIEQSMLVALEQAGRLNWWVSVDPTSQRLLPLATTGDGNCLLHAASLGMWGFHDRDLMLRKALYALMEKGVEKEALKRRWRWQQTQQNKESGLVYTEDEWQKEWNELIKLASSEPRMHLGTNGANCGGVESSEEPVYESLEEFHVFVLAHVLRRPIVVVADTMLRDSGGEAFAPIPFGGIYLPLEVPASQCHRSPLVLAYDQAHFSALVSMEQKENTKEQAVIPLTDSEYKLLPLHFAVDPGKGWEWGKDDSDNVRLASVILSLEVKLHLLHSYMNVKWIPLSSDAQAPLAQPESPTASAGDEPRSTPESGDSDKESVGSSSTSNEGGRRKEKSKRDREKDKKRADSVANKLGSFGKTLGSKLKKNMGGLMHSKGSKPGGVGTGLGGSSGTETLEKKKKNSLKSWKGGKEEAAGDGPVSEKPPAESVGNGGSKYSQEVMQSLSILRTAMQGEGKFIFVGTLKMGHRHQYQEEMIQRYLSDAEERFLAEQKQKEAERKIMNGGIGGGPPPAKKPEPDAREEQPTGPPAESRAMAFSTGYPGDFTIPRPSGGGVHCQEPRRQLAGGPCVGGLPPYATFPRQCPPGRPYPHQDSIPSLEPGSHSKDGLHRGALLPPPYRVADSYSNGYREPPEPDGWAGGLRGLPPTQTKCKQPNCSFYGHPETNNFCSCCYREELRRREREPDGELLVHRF
# Method in brief: as §1
# PRPF8 = PRPF8 (UniProt Q6P2Q9)
# Method in brief: as §1
# PSMD7 = biological target: T3, PSMD7 (UniProt P51665)
# T3 sequence (whole entry): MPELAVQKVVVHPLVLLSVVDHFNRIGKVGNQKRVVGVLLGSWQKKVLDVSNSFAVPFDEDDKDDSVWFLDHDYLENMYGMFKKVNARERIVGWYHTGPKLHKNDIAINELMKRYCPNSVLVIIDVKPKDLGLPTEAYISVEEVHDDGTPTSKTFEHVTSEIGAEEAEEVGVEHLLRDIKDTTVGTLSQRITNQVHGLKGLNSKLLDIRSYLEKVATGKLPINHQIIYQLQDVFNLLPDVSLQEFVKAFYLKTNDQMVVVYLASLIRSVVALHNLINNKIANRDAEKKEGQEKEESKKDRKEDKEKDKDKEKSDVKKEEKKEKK
# Method in brief: as §1
# UCHL1 = UCHL1 (UniProt P09936)
# Chain of UCHL1 (P09936 whole entry, looked up): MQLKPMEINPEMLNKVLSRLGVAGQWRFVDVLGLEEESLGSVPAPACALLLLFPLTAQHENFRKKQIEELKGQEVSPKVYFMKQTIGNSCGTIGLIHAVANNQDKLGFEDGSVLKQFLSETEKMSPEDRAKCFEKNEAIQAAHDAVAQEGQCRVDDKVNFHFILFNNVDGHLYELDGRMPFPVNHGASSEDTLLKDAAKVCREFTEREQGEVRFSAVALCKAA
# Method in brief: as §1
# UCHL3 = biological target: T4, UCHL3 (UniProt P15374)
# T4 sequence (whole entry): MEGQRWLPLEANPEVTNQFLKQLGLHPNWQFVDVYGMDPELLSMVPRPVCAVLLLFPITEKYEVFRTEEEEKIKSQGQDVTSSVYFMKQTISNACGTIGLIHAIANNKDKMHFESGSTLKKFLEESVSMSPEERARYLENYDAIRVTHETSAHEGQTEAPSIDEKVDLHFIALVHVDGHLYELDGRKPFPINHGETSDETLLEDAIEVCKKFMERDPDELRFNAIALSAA
# Method in brief: as §1
# UCHL5 = biological target: T5, UCHL5 (UniProt Q9Y5K5)
# T5 sequence (whole entry): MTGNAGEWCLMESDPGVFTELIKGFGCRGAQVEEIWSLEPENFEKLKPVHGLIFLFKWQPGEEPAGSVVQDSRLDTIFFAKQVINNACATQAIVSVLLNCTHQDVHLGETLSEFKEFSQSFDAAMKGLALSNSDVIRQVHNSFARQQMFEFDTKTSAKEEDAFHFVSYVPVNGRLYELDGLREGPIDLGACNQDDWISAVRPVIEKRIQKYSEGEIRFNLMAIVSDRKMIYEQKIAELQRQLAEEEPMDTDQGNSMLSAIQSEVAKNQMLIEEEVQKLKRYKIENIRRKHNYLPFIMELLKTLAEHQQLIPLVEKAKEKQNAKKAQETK
# Method in brief: as §1
# USP10 = USP10 (UniProt Q14694)
# Chain of USP10 (Q14694 whole entry): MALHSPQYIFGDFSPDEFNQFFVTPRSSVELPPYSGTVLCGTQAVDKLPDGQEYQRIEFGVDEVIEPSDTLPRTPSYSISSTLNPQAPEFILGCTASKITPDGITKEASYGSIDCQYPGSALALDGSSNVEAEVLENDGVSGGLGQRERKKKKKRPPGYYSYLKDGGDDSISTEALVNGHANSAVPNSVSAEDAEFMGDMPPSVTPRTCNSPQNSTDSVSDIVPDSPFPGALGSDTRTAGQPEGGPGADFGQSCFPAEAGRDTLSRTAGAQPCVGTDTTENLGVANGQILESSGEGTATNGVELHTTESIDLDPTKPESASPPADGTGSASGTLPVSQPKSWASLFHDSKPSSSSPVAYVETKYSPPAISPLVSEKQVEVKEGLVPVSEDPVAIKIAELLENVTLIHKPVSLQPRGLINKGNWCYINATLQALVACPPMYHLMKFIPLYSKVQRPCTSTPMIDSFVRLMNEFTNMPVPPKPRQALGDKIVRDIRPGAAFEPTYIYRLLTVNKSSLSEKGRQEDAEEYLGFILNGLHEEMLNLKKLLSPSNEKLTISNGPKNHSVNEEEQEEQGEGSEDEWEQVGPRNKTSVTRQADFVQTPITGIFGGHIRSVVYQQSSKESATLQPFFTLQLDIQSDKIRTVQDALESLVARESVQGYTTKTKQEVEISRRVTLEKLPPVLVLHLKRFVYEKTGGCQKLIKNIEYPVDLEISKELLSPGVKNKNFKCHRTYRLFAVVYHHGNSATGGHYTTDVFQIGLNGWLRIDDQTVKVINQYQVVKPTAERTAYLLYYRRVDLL
# Method in brief: as §1
# USP15 = biological target: T6, USP15 (UniProt Q9Y4E8)
# T6 sequence (whole entry): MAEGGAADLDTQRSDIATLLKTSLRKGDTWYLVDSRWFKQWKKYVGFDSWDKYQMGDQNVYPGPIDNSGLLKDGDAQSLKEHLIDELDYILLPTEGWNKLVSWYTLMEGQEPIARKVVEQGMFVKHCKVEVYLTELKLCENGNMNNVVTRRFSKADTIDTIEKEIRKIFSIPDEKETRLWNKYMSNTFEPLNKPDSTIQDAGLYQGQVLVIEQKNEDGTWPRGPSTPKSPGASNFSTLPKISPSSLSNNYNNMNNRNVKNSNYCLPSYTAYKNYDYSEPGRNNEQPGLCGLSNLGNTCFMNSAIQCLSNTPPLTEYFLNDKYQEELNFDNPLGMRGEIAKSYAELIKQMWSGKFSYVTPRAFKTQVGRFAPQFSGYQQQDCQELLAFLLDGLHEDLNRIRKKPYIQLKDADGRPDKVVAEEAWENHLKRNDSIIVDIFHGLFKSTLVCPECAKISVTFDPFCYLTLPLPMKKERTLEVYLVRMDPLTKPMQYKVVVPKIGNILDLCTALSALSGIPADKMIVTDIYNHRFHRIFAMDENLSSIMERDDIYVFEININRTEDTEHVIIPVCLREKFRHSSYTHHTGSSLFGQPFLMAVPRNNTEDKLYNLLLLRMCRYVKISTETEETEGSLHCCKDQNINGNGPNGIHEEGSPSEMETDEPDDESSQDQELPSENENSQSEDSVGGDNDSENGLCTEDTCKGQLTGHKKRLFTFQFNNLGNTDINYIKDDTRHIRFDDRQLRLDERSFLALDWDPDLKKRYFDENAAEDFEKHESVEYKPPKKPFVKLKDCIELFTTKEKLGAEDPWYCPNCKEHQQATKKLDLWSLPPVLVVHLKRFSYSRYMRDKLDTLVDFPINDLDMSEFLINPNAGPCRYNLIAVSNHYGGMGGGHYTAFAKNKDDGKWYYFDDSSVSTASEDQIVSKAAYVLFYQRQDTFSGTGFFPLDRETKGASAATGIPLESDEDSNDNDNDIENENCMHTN
# Method in brief: as §1
# USP16 = USP16 (UniProt Q9Y5T5)
# Chain of USP16 (Q9Y5T5 whole entry, looked up): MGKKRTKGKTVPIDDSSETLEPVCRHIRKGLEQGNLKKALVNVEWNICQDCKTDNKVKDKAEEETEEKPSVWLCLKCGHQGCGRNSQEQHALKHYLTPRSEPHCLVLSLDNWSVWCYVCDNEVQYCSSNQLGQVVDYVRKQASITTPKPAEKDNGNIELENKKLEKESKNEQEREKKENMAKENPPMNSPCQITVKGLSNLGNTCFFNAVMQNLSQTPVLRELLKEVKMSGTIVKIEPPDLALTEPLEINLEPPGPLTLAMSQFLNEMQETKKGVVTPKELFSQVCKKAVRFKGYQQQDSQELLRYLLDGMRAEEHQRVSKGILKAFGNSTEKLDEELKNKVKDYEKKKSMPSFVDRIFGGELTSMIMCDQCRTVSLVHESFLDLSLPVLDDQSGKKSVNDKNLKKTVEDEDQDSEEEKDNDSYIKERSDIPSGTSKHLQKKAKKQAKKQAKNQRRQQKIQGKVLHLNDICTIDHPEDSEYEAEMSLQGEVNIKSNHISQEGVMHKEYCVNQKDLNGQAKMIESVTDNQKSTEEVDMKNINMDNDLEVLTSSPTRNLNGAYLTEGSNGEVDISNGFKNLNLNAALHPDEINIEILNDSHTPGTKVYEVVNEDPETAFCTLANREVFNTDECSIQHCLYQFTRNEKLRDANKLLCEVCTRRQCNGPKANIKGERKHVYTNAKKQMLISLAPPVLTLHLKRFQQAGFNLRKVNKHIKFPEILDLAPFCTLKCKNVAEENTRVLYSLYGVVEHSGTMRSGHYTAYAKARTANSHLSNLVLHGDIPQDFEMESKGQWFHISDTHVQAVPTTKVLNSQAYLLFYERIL
# Method in brief: as §1
compound,measurement,setting,value
Cc1c(NC(=O)CCl)c(=O)n(-c2ccccc2)n1C,log2 ratio of Biotin-Ahx-Ub-VS probe labelling,OTUD6B,-0.0267
same,log2 ratio of Biotin-Ahx-Ub-VS probe labelling,OTUD7B,-0.0828
same,log2 ratio of Biotin-Ahx-Ub-VS probe labelling,PRPF8,0.192
same,log2 ratio of Biotin-Ahx-Ub-VS probe labelling,PSMD7,-0.0588
same,log2 ratio of Biotin-Ahx-Ub-VS probe labelling,UCHL1,-1.04 (active)
same,log2 ratio of Biotin-Ahx-Ub-VS probe labelling,UCHL3,0.0974
same,log2 ratio of Biotin-Ahx-Ub-VS probe labelling,UCHL5,-0.143
same,log2 ratio of Biotin-Ahx-Ub-VS probe labelling,USP10,-0.099
same,log2 ratio of Biotin-Ahx-Ub-VS probe labelling,USP15,-0.102
same,log2 ratio of Biotin-Ahx-Ub-VS probe labelling,USP16,-0.462

# — the supplement of paper PMC11732987, “Enantioselective OTUD7B fragment discovery through chemoproteomics screening and high-throughput optimisation” (Communications Chemistry, 2025)
